High-throughput results (PubChem)
M1 antag: antagonists of rat M1 muscarinic receptor. P08482. CHO-M1 cells, Fluo-4 calcium, ACh EC80 antagonist mode; active compounds read low. B-score at 10 µM. actives 3.4% (n = 64,000);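 active means calcium fluorescence response, raw or row-and-column corrected B-score, differing from the plate sample mean either way at a set confidence level, mostly lower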
PTK2B oligo ant: blocks oligomerization of human Pyk2 in cells; Q14289; Q293 cells, Pyk2 FERM NanoBiT luminescence; active compounds read low; z-score (the deposit names both 25 µM and 10 µM); actives 0.83% (n = 99,000); AID 1347419;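 active means Z-score of -3 or lower, scaled per plate to the spread of control and sample wells; inactive means z-score above -3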;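 further: negative z-score means lost luminescence so less FERM oligomerization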
Target sequence (Q14289 whole entry, looked up): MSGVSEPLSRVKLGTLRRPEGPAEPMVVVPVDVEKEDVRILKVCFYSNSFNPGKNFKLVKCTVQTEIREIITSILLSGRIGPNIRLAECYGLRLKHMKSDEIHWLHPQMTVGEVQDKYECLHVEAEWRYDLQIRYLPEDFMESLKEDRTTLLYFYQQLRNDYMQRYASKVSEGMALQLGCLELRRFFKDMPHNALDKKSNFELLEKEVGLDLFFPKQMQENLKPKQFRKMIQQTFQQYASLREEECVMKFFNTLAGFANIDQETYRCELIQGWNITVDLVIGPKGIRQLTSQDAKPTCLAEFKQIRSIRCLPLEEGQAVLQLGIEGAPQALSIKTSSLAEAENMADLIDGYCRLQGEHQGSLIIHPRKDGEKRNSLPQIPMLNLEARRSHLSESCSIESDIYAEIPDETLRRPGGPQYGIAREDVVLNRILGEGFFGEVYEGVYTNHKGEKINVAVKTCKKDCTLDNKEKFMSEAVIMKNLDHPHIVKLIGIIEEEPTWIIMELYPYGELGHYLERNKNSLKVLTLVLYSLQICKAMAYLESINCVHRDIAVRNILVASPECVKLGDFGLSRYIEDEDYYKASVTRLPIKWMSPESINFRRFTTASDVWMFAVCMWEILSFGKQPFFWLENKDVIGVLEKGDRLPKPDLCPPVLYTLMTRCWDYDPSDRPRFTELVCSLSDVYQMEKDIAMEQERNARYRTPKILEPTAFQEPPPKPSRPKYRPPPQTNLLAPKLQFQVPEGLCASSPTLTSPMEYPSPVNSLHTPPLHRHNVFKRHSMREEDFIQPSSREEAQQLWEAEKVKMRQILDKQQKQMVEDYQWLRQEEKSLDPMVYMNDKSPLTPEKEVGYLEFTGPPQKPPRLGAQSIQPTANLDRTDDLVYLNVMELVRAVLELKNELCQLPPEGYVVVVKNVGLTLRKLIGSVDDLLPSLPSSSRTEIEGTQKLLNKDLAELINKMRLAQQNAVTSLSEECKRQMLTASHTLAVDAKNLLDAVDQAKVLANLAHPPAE
Cav32 inh: blocks human Cav3.2 T-type calcium channel; O95180; actives 4% (n = 100,000); B-score at 10 µM; Cav3.2-expressing cells, Fluo-4 calcium fluorescence FDSS; active compounds read low; AID 449739;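 active means single-dose well whose peak fluorescence ratio is a statistical outlier from its plate by either plate-standardised score or position-corrected B-score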
M1 agonist: agonists of M1 muscarinic receptor. actives 3% (n = 64,000). B-score at 10 µM. AID 626. CHO-M1 cells, Fluo-4 calcium fluorescence, agonist mode; active compounds read high;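 active means fluorescence rise, raw or as B-score row- and column-corrected plate score, outside the 99.7% band of its plate's samples, either direction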
* = called active by the depositor; . = no result given. An excerpt weighted towards active compounds, which were near 7.1% of everything screened.

SMILES | M1 antag | PTK2B oligo ant | Cav32 inh | M1 agonist
CCCCc1nc2ccccc2c(=O)n1NC(=O)c1c(O)c2c(n(CC(C)C)c1=O)CCCC2 | 0.594 | -0.58 | -9.9* | 0.769
CCN(CC)C(C(=O)Nc1ccc(C(C)C)cc1)c1ccc2c(c1)OCO2 (centres undefined) | . | -1.22 | -4.86* | .
CCOC(=O)/C=C/c1ccc2c(c1)S(=O)(=O)N(c1cccc(OC)c1)[C@H]2CC(=O)OCC | . | . | 0.551 | .
CC1(OC(=O)c2cccs2)C(=O)C=C2C=C(C3CC3)OC=C2C1=O (centres undefined) | . | . | -2.76* | .
COc1cc(C(=O)NCCOc2cccc(C)c2)c(Br)c(OC)c1OC | . | 0.29 | -0.0078 | .
COc1ccc(C(c2nnnn2Cc2ccccc2)N2CCN(c3ccccc3)CC2)cc1 (centres undefined) | 0.213 | -3.82* | -4.55* | 0.654
Cn1c(=O)c2c(nc(CN3CCN(C(=O)c4ccco4)CC3)n2Cc2ccc(Cl)cc2)n(C)c1=O | 0.292 | 1.24 | 1.33 | 0.0382
Cc1c(NC(=O)C(C)Sc2nc3ccccc3c(=O)n2CCO)c(=O)n(-c2ccccc2)n1C (centres undefined) | 0.188 | 0.5 | -0.135 | -0.252
N/C(=N\c1nc2c(c(=O)[nH]1)CCC2)Nc1ccccc1C(F)(F)F | . | 1.98 | 0.172 | .
Cc1ccc(S(=O)(=O)c2c(N)n(NC(=O)c3ccccc3C)c3nc4ccccc4nc23)cc1 | . | -0.04 | . | .
COc1cccc(C(=O)N(Cc2nc(-c3ccc(C)cc3)no2)C(C)C)c1 | 1.11 | -1.76 | -0.128 | -0.149
O=c1c2ccccc2nc2n1C(CSCc1ccc(Cl)cc1Cl)CS2 (centres undefined) | . | -0.81 | -1.27 | .
c1csc(Cc2nc(-c3ccc(-n4cccc4)cc3)no2)c1 | -0.517 | . | . | -1.18
CCOc1ccc2nc(SCC(=O)N3CCCc4ccccc43)sc2c1 | . | -0.38 | -4.66* | .
O=C(c1ccc(-c2nnc(Nc3ccccc3)c3ccccc23)cc1)N1C[C@H]2C[C@H](C1)c1cccc(=O)n1C2 | . | 0.65 | 0.442 | .
O=C1CC2(CCCCCC2)Oc2ccc(Cl)cc21 | . | . | 0.523 | .
O=C(NCc1ccc2c(c1)OCO2)C1CC(c2ccc(Cl)cc2)=NO1 (centres undefined) | . | 1.13 | -5.58* | .
COC(=O)c1ccccc1NC(=O)CN(C1CCCCC1)S(C)(=O)=O | -0.268 | -0.39 | -0.0467 | 0.35
CCCOc1ccccc1C1NC(=O)NC(C)=C1C(=O)OCc1ccccc1 (centres undefined) | . | -2.54 | -1.54 | .
CC(C)OCCCN1C=C2C(=O)C(C)(OC(=O)CCc3ccccc3)C(=O)C=C2C=C1c1ccc(C#N)cc1 (centres undefined) | . | . | 0.389 | .
CSc1nc(-c2ccco2)cc(C(F)(F)F)c1C#N | . | -0.16 | 0.0422 | .
Cc1ccc(C)c(OCCn2cc(/C=C(\C#N)C(=O)NCc3cccs3)c3ccccc32)c1 | . | 0.44 | -2.78 | .
CCOc1nc(SCCOc2ccc(C)cc2)nc(N(C)C)n1 | -0.208 | -0.94 | -6.45* | -0.174
CC(C)(C)NC(=O)C(c1ccccc1F)N(Cc1ccco1)C(=O)c1csnn1 (centres undefined) | -0.0211 | 0.05 | 0.365 | 0.98
COCCn1c(=NC(=O)CSC(C)=O)sc2cc(F)ccc21 | -0.372 | 1.04 | -8.7* | 0.0153
SMILES | M1 antag | PTK2B oligo ant | Cav32 inh | M1 agonist
Nc1ccccc1CNc1nc(NCCO)nc2c1ncn2CCN1CCOCC1 | . | . | 0.505 | .
O=c1c2c3nc4ccccc4nc3n(CCN3CCOCC3)c2ncn1CCN1CCOCC1 | -0.00852 | . | . | 2.72*
Cc1ccc2nc(SCc3nnc(-c4ccccc4Br)o3)[nH]c2c1 | . | 0.14 | -3.14 | .
CCc1cccc(NC(=O)Cc2cn(C)c3ccccc23)c1 | . | -1.22 | -7.66* | .
Cc1cc(C)nc(N2CCCC(C(=O)NCC(c3ccccc3)c3ccccc3)C2)n1 (centres undefined) | . | -0.79 | -1.23 | .
CC(=O)Nc1ccccc1-c1nc2ccc(C(=O)N3CCN(c4cc(C)ccc4C)CC3)cc2[nH]c1=O | . | . | -3.66* | .
Brc1ccc(C2=CC(c3cccs3)n3ncnc3N2)cc1 (centres undefined) | . | -3.51* | -5.51* | .
CCN1C(=O)C2(C(C#N)=C(N)Oc3n[nH]c(-c4ccc(Cl)cc4)c32)c2ccccc21 (centres undefined) | . | -3.05* | 0.309 | .
O=C(Nc1ccc(Cl)c(Cl)c1)N1CCSC1c1ccco1 (centres undefined) | -1.42 | 0.6 | -7.68* | 2.09
CC(=O)Nc1cc2c(cc1C(=O)c1ccc(C)cc1)OCCO2 | 0.297 | -0.13 | -5.25* | 0.808
O=C(CCNS(=O)(=O)c1ccc(Br)s1)N1CCN(c2ccccc2)CC1 | 0.12 | 1.25 | -5.5* | -0.731
O=C(NCCc1ccccc1)C1CCCN(S(=O)(=O)c2cccs2)C1 (centres undefined) | -0.00587 | . | 0.696 | 0.502
O=C(NCc1ccccc1)c1ccc(Oc2ccc(C(=O)NCc3ccccc3)cc2)cc1 | . | 2.3 | -1.08 | .
OCCCc1nc2n(n1)C(c1cccs1)C=C(c1ccc(Br)cc1)N2 (centres undefined) | . | . | -7.94* | .
O=c1cc(O)nc(SCc2ccc(Cl)cc2)[nH]1 | 0.496 | -0.26 | -6.93* | 0.0526
CCc1ccc(C2CC(=O)NC(SCC(=O)OC(C)C)=C2C#N)cc1 (centres undefined) | 1.42 | . | -8.43* | -0.91
CCOC(=O)C(C)n1cnc2c(nnn2Cc2ccc(C)cc2)c1=O (centres undefined) | 0.422 | 1.27 | 0.0883 | -0.954
O=C1C(O)=C(O)C(=O)c2ccccc21 | . | . | -0.639 | .
Cc1ccc(Cn2c(NCCc3ccccc3)nc3c2c(=O)n(C)c(=O)n3C)cc1 | -0.356 | -2.18 | -0.25 | -1.08
O=C1N(CC(=O)N2CCc3ccccc32)CCN1Cc1ccc(Cl)cc1 | 0.165 | -0.36 | -4.53* | 0.0695
CN1C(=O)C(CC(=O)Nc2ccc(F)cc2)N(CCCc2ccccc2)C1=S (centres undefined) | . | 0.2 | -5.18* | .
CC(C)c1ccc(NC(=O)C(c2ccc3c(c2)OCO3)N2CCN(C(=O)c3ccco3)CC2)cc1 (centres undefined) | -0.244 | -1.74 | -5.21* | -1.13
COC(=O)C1=C(C(=O)OC)[C@@H]2Nc3ccccc3[C@@]23C[C@@H](C(=O)OC)N(C(=O)CC(C)C)C3=N1 | . | . | 0.103 | .
O=C(COc1ccc(S(=O)(=O)NC2CCCCC2)cc1Cl)N1CCN(c2ccccc2)CC1 | . | 0.2 | -3.29 | .
Cc1cc(C)nc(N(C#N)Cc2ccc(Br)cc2)n1 | -0.581 | -3.07* | -1.91 | 0.05
SMILES | M1 antag | PTK2B oligo ant | Cav32 inh | M1 agonist
O=C(OCCCN1CCCCC1)c1ccc(O)cc1 | 0.492 | -0.37 | -0.151 | 0.357
CC(C)CCn1c(N2CCN(c3cccc(Cl)c3)CC2)nc2c1c(=O)[nH]c(=O)n2C | . | -0.12 | -8.46* | .
CCOC(=O)C(Oc1ccc2c(-c3ccccc3)cc(=O)oc2c1)c1ccccc1 (centres undefined) | . | -1.56 | . | .
O=C(c1ccc(Br)cc1)c1cc([N+](=O)[O-])ccc1N1CCCCC1 | . | -0.49 | -3.63* | .
CCN1C(=O)c2cccc3c(NC(=O)c4ccc(OC)c(OC)c4)ccc1c23 | . | . | -0.582 | .
O=C(COC(=O)C1(c2ccccc2F)CCCC1)N1CCN(C(=O)c2ccco2)CC1 | -1.9 | -0.19 | 0.425 | 0.559
CC(CCc1ccccc1)NC(=O)CN1CCN(Cc2ccc(Cl)cc2)C1=O (centres undefined) | . | . | -8.17* | .
CCCNC(=O)c1ccc2c(c1)C1C3CCC(C3)C1C(c1ccccc1)N2 (centres undefined) | . | 0.04 | -5.02* | .
